{"source": "ChEMBL document CHEMBL4808148", "about": "“HDAC6 screening dataset using tau-based substrate in an enzymatic assay yields selective inhibitors and activators” (2021)", "key": {"[1]": {"target": "T1, Protein deacetylase HDAC6 (Homo sapiens) (UniProt Q9UBN7)", "T1 sequence (whole entry)": "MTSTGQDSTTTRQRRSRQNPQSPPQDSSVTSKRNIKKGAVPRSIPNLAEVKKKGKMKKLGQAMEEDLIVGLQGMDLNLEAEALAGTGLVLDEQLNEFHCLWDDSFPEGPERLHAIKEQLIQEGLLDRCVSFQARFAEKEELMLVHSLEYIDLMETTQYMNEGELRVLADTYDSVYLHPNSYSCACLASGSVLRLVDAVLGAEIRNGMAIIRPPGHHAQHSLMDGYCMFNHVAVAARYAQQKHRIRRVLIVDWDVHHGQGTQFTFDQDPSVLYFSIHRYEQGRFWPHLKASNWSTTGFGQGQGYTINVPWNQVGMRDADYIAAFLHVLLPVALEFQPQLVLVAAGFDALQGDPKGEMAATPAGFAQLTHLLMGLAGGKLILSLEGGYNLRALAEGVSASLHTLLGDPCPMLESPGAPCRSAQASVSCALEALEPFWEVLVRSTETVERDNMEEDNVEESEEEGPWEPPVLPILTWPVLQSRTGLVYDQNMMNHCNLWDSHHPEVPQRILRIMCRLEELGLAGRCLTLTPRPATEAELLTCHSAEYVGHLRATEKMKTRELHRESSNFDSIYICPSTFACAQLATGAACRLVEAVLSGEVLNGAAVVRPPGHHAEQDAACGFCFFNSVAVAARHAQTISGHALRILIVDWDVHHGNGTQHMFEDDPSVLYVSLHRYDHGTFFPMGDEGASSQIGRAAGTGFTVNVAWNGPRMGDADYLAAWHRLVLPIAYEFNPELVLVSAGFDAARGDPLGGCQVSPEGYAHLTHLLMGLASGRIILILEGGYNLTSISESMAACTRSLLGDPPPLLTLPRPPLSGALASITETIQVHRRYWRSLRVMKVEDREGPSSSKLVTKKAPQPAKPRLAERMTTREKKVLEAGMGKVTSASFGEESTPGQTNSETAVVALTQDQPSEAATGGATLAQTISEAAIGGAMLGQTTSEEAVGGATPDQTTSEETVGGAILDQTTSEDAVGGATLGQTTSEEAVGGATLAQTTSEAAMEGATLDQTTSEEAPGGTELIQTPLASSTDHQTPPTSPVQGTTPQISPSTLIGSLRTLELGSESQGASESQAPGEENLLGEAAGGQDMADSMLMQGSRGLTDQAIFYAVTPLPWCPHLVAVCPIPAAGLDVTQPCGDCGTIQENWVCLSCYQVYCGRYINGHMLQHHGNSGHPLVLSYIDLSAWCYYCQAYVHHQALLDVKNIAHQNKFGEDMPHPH", "conditions": "at 10 µM"}, "[2]": {"target": "Protein deacetylase HDAC6 (Homo sapiens) (UniProt Q9UBN7)", "conditions": "at 10 µM", "remark": "listed apart in the source"}}, "note": "Among all 5,600 compounds or so, about 150 (2.7%) showed an effect of 50% or more. This is one part of a sample in which strong results are shown more often than they occur."}
{"compound": "Nc1ccc(C(=O)O)c(O)c1", "values": [{"measurement": "inhibition", "setting": "[1]", "value": -3.77, "unit": "%"}]}
{"compound": "N#CCC1(n2cc(-c3ncnc4[nH]ccc34)cn2)CN(C2CCN(C(=O)c3ccnc(C(F)(F)F)c3F)CC2)C1", "values": [{"measurement": "inhibition", "setting": "[1]", "value": -4.32, "unit": "%"}]}
{"compound": "Cc1cccc(/C=C/c2ccccc2)n1", "values": [{"measurement": "inhibition", "setting": "[1]", "value": 98.2, "unit": "%"}]}
{"compound": "O=C1c2ccccc2C(=O)C1c1ccc(Cl)cc1", "values": [{"measurement": "inhibition", "setting": "[1]", "value": -0.61, "unit": "%"}]}
{"compound": "CN(C)c1ccc2c(c1)Sc1cc(N(C)C)ccc1N2", "values": [{"measurement": "inhibition", "setting": "[1]", "value": 32.3, "unit": "%"}]}
{"compound": "COc1ccc(-c2cc(=S)ss2)cc1", "values": [{"measurement": "inhibition", "setting": "[1]", "value": 67.3, "unit": "%"}]}
{"compound": "O=C(O)c1ccccc1", "values": [{"measurement": "inhibition", "setting": "[1]", "value": 3.92, "unit": "%"}]}
{"compound": "N[C@H](C(=O)O)c1ccc(O)c(C(=O)O)c1", "values": [{"measurement": "inhibition", "setting": "[1]", "value": -4.47, "unit": "%"}]}
{"compound": "N=C(N)NC(=N)Nc1cccc(Cl)c1", "values": [{"measurement": "inhibition", "setting": "[1]", "value": -4.52, "unit": "%"}]}
{"compound": "Cc1ccc(-c2ncn(-c3ccc(Nc4nccc(-c5cccc(N6CCOCC6)c5)n4)cc3)n2)cn1", "values": [{"measurement": "inhibition", "setting": "[1]", "value": 14.5, "unit": "%"}]}
{"compound": "CN(C)C(=O)COC(=O)Cc1ccc(OC(=O)c2ccc(NC(=N)N)cc2)cc1", "values": [{"measurement": "inhibition", "setting": "[1]", "value": 96.5, "unit": "%"}]}
{"compound": "O=C(O)[C@H](Cc1c[nH]c2ccccc12)N1C(=O)c2ccccc2C1=O", "values": [{"measurement": "inhibition", "setting": "[1]", "value": 3.67, "unit": "%"}]}
{"compound": "COc1ccccc1C(=O)Nc1cc2c(cc1N1CCCC1)n(C)c(=O)n2C", "values": [{"measurement": "inhibition", "setting": "[1]", "value": -4.48, "unit": "%"}]}
{"compound": "Oc1ccc(/C=C/c2cc(O)cc(O)c2)cc1", "values": [{"measurement": "inhibition", "setting": "[1]", "value": 85.4, "unit": "%"}]}
{"compound": "CCN(CC)CCn1c(=O)c(Cc2ccc(OC)cc2)nc2ccccc21", "values": [{"measurement": "inhibition", "setting": "[1]", "value": -4.21, "unit": "%"}]}
{"compound": "CC(C)(C)C(O)/C=C/c1ccc2c(c1)OCO2", "note": "(stereo unspecified)", "values": [{"measurement": "inhibition", "setting": "[1]", "value": 8.28, "unit": "%"}]}
{"compound": "O=c1c(O)c(-c2ccc(O)c(O)c2)oc2cc(O)ccc12", "values": [{"measurement": "inhibition", "setting": "[1]", "value": 8.31, "unit": "%"}]}
{"compound": "COc1cc(C[C@@H](CO[C@@H]2O[C@H](CO)[C@@H](O)[C@H](O)[C@H]2O)[C@H](CO[C@@H]2O[C@H](CO)[C@@H](O)[C@H](O)[C@H]2O)Cc2ccc(O)c(OC)c2)ccc1O", "values": [{"measurement": "inhibition", "setting": "[1]", "value": -3.26, "unit": "%"}]}
{"compound": "COc1cc2c(cc1OC)CN(C(=O)[C@@H](NCc1ccncc1)C(C)(C)C)CC2", "values": [{"measurement": "inhibition", "setting": "[1]", "value": -4.01, "unit": "%"}]}
{"compound": "CC(=O)C1=C(O)C=C2Oc3c(C(C)=O)c(O)c(C)c(O)c3[C@@]2(C)C1=O", "values": [{"measurement": "inhibition", "setting": "[1]", "value": -7.8, "unit": "%"}]}
{"compound": "CCCCc1ccc2[nH]c(NC(=O)OC)nc2c1", "values": [{"measurement": "inhibition", "setting": "[1]", "value": 15.1, "unit": "%"}]}
{"compound": "O=C(Nc1ccc2[nH]ccc2c1)c1ccccc1", "values": [{"measurement": "inhibition", "setting": "[1]", "value": 49.3, "unit": "%"}]}
{"compound": "N#Cc1c[nH]c2c(C(=O)N3CCN(CCc4ccc(F)cc4)CC3)cccc12", "values": [{"measurement": "inhibition", "setting": "[1]", "value": 4.22, "unit": "%"}]}
{"compound": "COc1cccc(-c2ccc(NC(=O)C3=C(C(=O)O)CCC3)c(F)c2)c1", "values": [{"measurement": "inhibition", "setting": "[1]", "value": 94, "unit": "%"}]}
{"compound": "CC(C)c1ccc2oc3nc(N)c(C(=O)O)cc3c(=O)c2c1", "values": [{"measurement": "inhibition", "setting": "[1]", "value": 99.5, "unit": "%"}]}
{"compound": "CCOC(=O)COc1ccc2c(=O)cc(-c3ccccc3)oc2c1", "values": [{"measurement": "inhibition", "setting": "[1]", "value": -3.12, "unit": "%"}]}
{"compound": "CSc1ccc([C@H]2CN3CCC[C@H]3c3ccccc32)cc1", "note": "(racemic)", "values": [{"measurement": "inhibition", "setting": "[1]", "value": -1.09, "unit": "%"}]}
{"compound": "CC(C)Oc1ccc2c(=O)c(-c3ccccc3)coc2c1", "values": [{"measurement": "inhibition", "setting": "[1]", "value": -8.43, "unit": "%"}]}
{"compound": "CC(C)(C)c1cc(C(=O)/C=C/c2ccc(C(=O)O)cc2)cc(C(C)(C)C)c1", "values": [{"measurement": "inhibition", "setting": "[1]", "value": 2.42, "unit": "%"}]}
{"compound": "O=C(O)c1cc(-c2ccccc2)nc2ccccc12", "values": [{"measurement": "inhibition", "setting": "[1]", "value": -1.66, "unit": "%"}]}
{"compound": "CC(C)(Sc1ccncc1-c1ccc(C#N)c2ccccc12)C(=O)O", "values": [{"measurement": "inhibition", "setting": "[1]", "value": 2.75, "unit": "%"}]}
{"compound": "COc1ccc([C@@H]2CC(=O)c3c(O)cc(O)cc3O2)cc1O", "values": [{"measurement": "inhibition", "setting": "[1]", "value": 31.5, "unit": "%"}]}
{"compound": "CC(C(=O)O)c1ccc(N2Cc3ccccc3C2=O)cc1", "note": "(stereo unspecified)", "values": [{"measurement": "inhibition", "setting": "[1]", "value": 82.1, "unit": "%"}]}
{"compound": "N=C1NC(=O)/C(=C/c2ccc(O)cc2)S1", "values": [{"measurement": "inhibition", "setting": "[1]", "value": 14, "unit": "%"}]}
{"compound": "O=C(Nc1ccc(Cl)cc1)Nc1cccc(-c2cccc(N3CCCC3)n2)c1", "values": [{"measurement": "inhibition", "setting": "[1]", "value": -4.23, "unit": "%"}]}
{"compound": "C=CC(C)(O)CCC=C(C)C", "note": "(stereo unspecified)", "values": [{"measurement": "inhibition", "setting": "[1]", "value": 1.97, "unit": "%"}]}
{"compound": "COLISTIMETHATE SODIUM, CHEMBL1201441", "values": [{"measurement": "inhibition", "setting": "[2]", "value": 0.02, "unit": "%"}]}
{"compound": "O=C(O)CCCN1C(=O)c2cccc3cccc(c23)C1=O", "values": [{"measurement": "inhibition", "setting": "[1]", "value": -1.41, "unit": "%"}]}
{"compound": "O=C1NC(=O)/C(=C/c2cccc(C(F)(F)F)c2)S1", "values": [{"measurement": "inhibition", "setting": "[1]", "value": 8.21, "unit": "%"}]}
{"compound": "FC(F)(F)c1cccc(-c2noc(-c3cc(-c4ccccc4)c(C(F)(F)F)s3)n2)c1", "values": [{"measurement": "inhibition", "setting": "[1]", "value": -4.64, "unit": "%"}]}
{"compound": "COc1cc2c(=O)c(-c3ccc(O)cc3)coc2cc1O", "values": [{"measurement": "inhibition", "setting": "[1]", "value": 96.6, "unit": "%"}]}
{"compound": "Cc1noc(C)c1-c1cc(O)cc(C(O)c2ccccc2)c1", "note": "(stereo unspecified)", "values": [{"measurement": "inhibition", "setting": "[1]", "value": 2.55, "unit": "%"}]}
{"compound": "O=C1c2ccccc2-n2c1nc1ccccc1c2=O", "values": [{"measurement": "inhibition", "setting": "[1]", "value": 68.6, "unit": "%"}]}
{"compound": "COC(=O)Nc1nc2cc(C(=O)c3ccccc3)ccc2[nH]1", "values": [{"measurement": "inhibition", "setting": "[1]", "value": 6.52, "unit": "%"}]}
{"compound": "CO[C@H]1CC[C@@H](C(=O)c2ccc3nc4c(cc3c2)CCCO4)CC1", "values": [{"measurement": "inhibition", "setting": "[1]", "value": 1.73, "unit": "%"}]}
{"compound": "Cc1ccc(-c2ccc(C)cn2)nc1", "values": [{"measurement": "inhibition", "setting": "[1]", "value": 70.4, "unit": "%"}]}
{"compound": "COc1cc(Cc2cnc(N)nc2N)cc(OC)c1OC", "values": [{"measurement": "inhibition", "setting": "[1]", "value": -5.72, "unit": "%"}]}
{"compound": "N[C@@H](CC(=O)NO)C(=O)O", "values": [{"measurement": "inhibition", "setting": "[1]", "value": -1.74, "unit": "%"}]}
{"compound": "COc1ccc(-c2coc3cc(O)ccc3c2=O)cc1", "values": [{"measurement": "inhibition", "setting": "[1]", "value": 62.6, "unit": "%"}]}
{"compound": "O=C(Nc1ccc(C(O)(C(F)(F)F)C(F)(F)F)cc1)c1ccc(C(F)(F)F)cc1", "values": [{"measurement": "inhibition", "setting": "[1]", "value": 0.41, "unit": "%"}]}
{"compound": "O=S(=O)(NCCCCCCc1ccccc1)c1cccc2c(Cl)cccc12", "values": [{"measurement": "inhibition", "setting": "[1]", "value": -3.75, "unit": "%"}]}
